According to PubChem BioAssay (NCATS):
Records with an inconclusive call do not appear. Activity calls are given as the source filed them. The call rests on the fitted dose curve; in most records, active means well fitted inhibition curve with a large enough effect; inconclusive means small, poorly fitted or top-dose-only effect; inactive means flat fitted curve, though single readings scatter.

tested on: PC49; assay: qHTS profiling for inhibitors of Plasmodium falciparum proliferation (AID 504749); further: nearly all actives have a fitted effect of over 60% in size; details: P. falciparum in erythrocytes, SYBR Green DNA, 72 h; series mostly up to 28.7 µM
How it was run: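 Each compound contacts P. falciparum-infected red blood cells for 72 h at 37 C; lysis buffer (Tris, EDTA, saponin, Triton X, SYBR Green I) is added and fluorescence measured next morning; values normalized to controls.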
Potency means the concentration at half of the fitted maximal effect.

Potency, inactive:
CCCCCCCCCCCCCCCC(=O)OC[C@H](O)[C@H]1OC[C@@H](O)[C@@H]1O
C[C@H]1OC(OC2C(O)[C@@H](O)C(OC3C(O)[C@@H](O)C(O)O[C@@H]3CO)O[C@@H]2CO)[C@H](O)C(O)C1N[C@H]1C=C(CO)[C@@H](O)[C@H](O)C1O (stereo partly specified)
CCN(CC)CC(=O)Nc1c(C)cc(C)cc1C
CC(=O)N[C@H]1[C@H](O[C@@H]2c3ccc(c(Cl)c3)Oc3cc4cc(c3O[C@@H]3O[C@H](CO)[C@@H](O)[C@H](O)C3C)Oc3ccc(cc3Cl)C[C@H]3NC(=O)[C@@H](N)c5ccc(O)c(c5)Oc5cc(O)cc(c5)[C@H](NC3=O)C(=O)N[C@H]4C(=O)N[C@H]3C(=O)N[C@@H]2C(=O)N[C@@H](C(=O)O)c2cc(O)cc(O[C@H]4O[C@H](CO)[C@@H](O)C(O)[C@@H]4O)c2-c2cc3ccc2O)O[C@H](CO)[C@@H](O)[C@@H]1O (stereo partly specified)
NC(=O)c1ncn(C2OC(CO)C(O)C2O)c1N (stereo unspecified)
CC1(Cn2ccnn2)[C@H](C(=O)O)N2C(=O)C[C@H]2S1(=O)=O (stereo partly specified)
CN(C)CC/C=C1\c2ccccc2COc2ccc(CC(=O)O)cc21
CCCC(=O)O[C@]1(C(=O)COC(C)=O)CC[C@H]2C3C[C@H](F)C4=CC(=O)C=CC4(C)[C@@]3(F)[C@@H](O)CC21C (stereo partly specified)
OCCN1CC(O)C(O)C(O)C1CO (stereo unspecified)
CC(CCC(=O)O)C1CCC2C3C(=O)C[C@@H]4CC(=O)CC[C@@]4(C)C3CC(=O)[C@]12C (stereo partly specified)
O=C(OC[C@@H]1O[C@@](O)(COC(=O)c2cccnc2)[C@H](OC(=O)c2cccnc2)[C@H]1OC(=O)c1cccnc1)c1cccnc1
O=[N+]([O-])O[C@H]1CO[C@H]2[C@@H]1OC[C@H]2O
COc1cccc(OC)c1C(=O)NC1C(=O)N2C1SC(C)(C)C2C(=O)O (stereo unspecified)
NC[C@@H]1O[C@H](OC2[C@@H](CO)O[C@@H](OC3[C@H](O)[C@H](N)C[C@H](N)[C@H]3OC3O[C@H](CO)[C@@H](O)[C@H](O)[C@@H]3N)[C@H]2O)C(N)[C@H](O)[C@@H]1O (stereo partly specified)
Cc1ccc(S(=O)(=O)NC(=O)NC(C)Cc2ccccc2)cc1 (stereo unspecified)
OCCOC[C@H]1O[C@H](OCCO)[C@H](OCCO)[C@@H](OCCO)[C@@H]1OCCO (tested in a mixture with another compound)
C[S+](C)CC[C@H](N)C(=O)O
CC[C@@H]1/C=C(\C)C[C@H](C)C[C@H](OC)[C@H]2O[C@@](O)(C(=O)C(=O)N3CCCC[C@H]3C(=O)O[C@H](/C(C)=C/[C@@H]3CC[C@H](Cl)[C@H](OC)C3)[C@H](C)[C@@H](O)CC1=O)[C@H](C)C[C@@H]2OC
NC(=O)C1CC2(NC(=O)NC2=O)c2cc(F)ccc2O1 (stereo unspecified)
CCCCCCCCCCCC(=O)OCC(O)C1OCC(O)C1O (stereo unspecified)
C/C1=C2/[N-]C(C(CC(N)=O)[C@@]2(C)CCC(=O)NCC(C)OP(=O)([O-])O[C@H]2[C@@H](O)[C@@H](n3cnc4cc(C)c(C)cc43)O[C@@H]2CO)[C@]2(C)N=C(/C(C)=C3N=C(/C=C4N=C1C(CCC(N)=O)C\4(C)C)[C@@H](CCC(N)=O)[C@]\3(C)CC(N)=O)[C@@H](CCC(N)=O)[C@]2(C)CC(N)=O.CC(=O)O.[Co] (stereo partly specified)
CC1(C)OC[C@@H]2O[C@@]3(C(=O)O)OC(C)(C)O[C@@H]3[C@@H]2O1
Cc1ccccc1N1C(=O)c2cc(N)ccc2N/C1=C\F
O=C1C(I)=CC(=C(c2cc(I)c(O)c(I)c2)c2ccccc2C(=O)O)C=C1I
NC(=O)NC(CCC(=O)O)C(=O)O (stereo unspecified)
CC(=O)OCC(=O)[C@@]1(O)CCC2C3C[C@H](C)C4=CC(=O)C=CC4(C)C3C(O)CC21C (stereo partly specified)
CC1(C)C2CC[C@]1(C)[C@@H](O)C2
OCC1O[C@H](Oc2ccc(O)cc2)C(O)C(O)C1O (stereo partly specified)
Nc1nc(F)nc2c1ncn2[C@@H]1O[C@H](CO)[C@@H](O)[C@H]1O
CC1OC(OC2CCC3(C)C(CCC4C3CC(O)C3(C)C(C5=CC(=O)OC5)CCC43O)C2)CC(O)C1OC1CC(O)C(OC2CC(O)C(OC3OC(CO)C(O)C(O)C3O)C(C)O2)C(C)O1 (stereo unspecified)
CC1OC(OCC2OC(Oc3c(-c4ccc(OCCO)c(OCCO)c4)oc4cc(OCCO)cc(O)c4c3=O)C(O)C(O)C2O)[C@@H](O)C(O)C1O (stereo partly specified)

Potency, active:
COc1cc2c(cc1O)CCN[C@@]21CS[C@H]2c3c(OC(C)=O)c(C)c4c(c3C(COC1=O)N1C2C2c3c(cc(C)c(OC)c3O)CC([C@@H]1O)N2C)OCO4 (stereo partly specified) 1.3 nM
C[n+]1c2cc(N)ccc2cc2ccc(N)cc21 447 nM
CCC(C(=O)O)C1OC(C(C)C(O)C(C)C(=O)C(CC)C2OC3(C=CC(O)C4(CCC(C)(C5CCC(O)(CC)C(C)O5)O4)O3)C(C)CC2C)C(C)CC1C (stereo unspecified) 251 nM
COC1CC2CCC(C)[C@](O)(O2)C(=O)C(=O)N2CCCCC2C(=O)OC(C(C)CC2CCC(O)C(OC)C2)CC(=O)C(C)/C=C(/C)C(O)C(OC)C(=O)C(C)CC(C)C=CC=C/C=C\1C (stereo partly specified) 2240 nM
CN[C@H](C)CCC=C(C)C 282 nM
